Test results from PubChem BioAssay AID1159580 (chemical genetic matrix, 2015).
Where “and” joins values, the source holds several entries; their conditions need not be identical. Identical values can stand only once. About 2,000 (36%) of roughly 5,500 compounds were called active. Not shown: some 18% with an inconclusive outcome. No stated cut-off is given here; in the data, active means normalized growth mostly below about 0.91 (no sharp cut-off); inconclusive means no clear call, values can overlap the other calls; inactive means mostly above about 0.92. This is one part of the list.

Experiment: chemical genetic growth profiling, strain panel (AID 1159580);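 further: tested at 20 µM; growth read once vehicle control cultures reached saturation at 30 °C; 1 = growth at the plate median or of vehicle wells; lower values mean less growth of the strain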
Conditions: S. cerevisiae deletion strains, growth OD

Measured: normalized growth

CCCc1ncc(C[n+]2ccccc2C)c(N)n1
inactive: locus YAL021C, strain ccr4, hits give low values 0.94 | locus YAL026C, strain drs2, hits give low values 0.999 | locus YAL030W, strain snc1, hits give low values 0.991 | locus YBL061C, strain skt5, hits give low values 0.976 | locus YBR009C, strain hhf1, hits give low values 1.03 | locus YBR021W, strain FUR4, hits give low values 1.06 | locus YBR023C, strain chs3, hits give low values 0.999 | locus YBR171W, strain sec66, hits give low values 0.969 | locus YBR229C, strain ROT2, hits give low values 1 | locus YBR231C, strain swc5, hits give low values 0.966 | locus YBR279W, strain paf1, hits give low values 1.01 | locus YCL011C, strain gbp2, hits give low values 1 | locus YCL016C, strain dcc1, hits give low values 1.01 | locus YCL029C, strain bik1, hits give low values 1 | locus YCL069W, strain vba3, hits give low values 0.981 | locus YCR088W, strain abp1, hits give low values 0.992 | locus YDL005C, strain med2, hits give low values 0.929 | locus YDL035C, strain GPR1, hits give low values 1.01 | locus YDL040C, strain nat1, hits give low values 0.967 | locus YDL074C, strain BRE1, hits give low values 0.99 | locus YDL101C, strain DUN1, hits give low values 1 | locus YDL134C, strain PPH21, hits give low values 0.996 | locus YDL185W, strain tfp1, hits give low values 1.01 | locus YDL192W, strain arf1, hits give low values 0.999 | locus YDR001C, strain nth1, hits give low values 0.987 | locus YDR069C, strain doa4, hits give low values 0.983 | locus YDR101C, strain arx1, hits give low values 1.01 | locus YDR137W, strain rgp1, hits give low values 0.998 | locus YDR159W, strain sac3, hits give low values 0.995 | locus YDR162C, strain NBP2, hits give low values 1.01 | locus YDR195W, strain ref2 0.932 | locus YDR297W, strain sur2, hits give low values 0.999 | locus YDR318W, strain mcm21, hits give low values 0.995 | locus YDR334W, strain swr1, hits give low values 0.992 | locus YDR335W, strain msn5, hits give low values 0.99 | locus YDR388W, hits give low values 0.997 | locus YDR392W, strain spt3, hits give low values 1.08 | locus YDR502C, strain sam2, hits give low values 0.993 | locus YEL003W, strain gim4, hits give low values 0.983 | locus YEL037C, strain rad23, hits give low values 0.984 | locus YEL061C, strain CIN8 (second series), hits give low values 0.988 | locus YEL061C, strain CIN8, hits give low values 1 | locus YER015W, strain faa2, hits give low values 0.992 | locus YER016W, strain bim1, hits give low values 1.02 | locus YER110C, hits give low values 0.99 | locus YER111C, strain swi4, hits give low values 0.983 | locus YER155C, strain BEM2 (second series), hits give low values 0.975 | locus YER155C, strain BEM2, hits give low values 0.991 | locus YER167W, strain BCK2, hits give low values 0.991 | locus YFR010W, strain ubp6, hits give low values 0.99 | locus YGL078C, strain dbp3, hits give low values 0.988 | locus YGL086W, strain mad1, hits give low values 0.984 | locus YGL167C, strain pmr1, hits give low values 0.961 | locus YGL173C, strain kem1, hits give low values 0.947 | locus YGL227W, strain vid30, hits give low values 0.988 | locus YGL240W, strain doc1, hits give low values 0.96 | locus YGL248W, strain PDE1, hits give low values 0.983 | locus YGL253W, strain hxk2, hits give low values 1.01 | locus YGR078C, strain PAC10, hits give low values 0.983 | locus YGR135W, strain pre9, hits give low values 0.984 | locus YGR229C, strain SMI1, hits give low values 0.997 | locus YGR252W, strain gcn5, hits give low values 0.967 | locus YHR013C, strain ard1, hits give low values 0.986 | locus YHR027C, strain rpn1, hits give low values 0.997 | locus YHR030C, strain SLT2, hits give low values 1 and 1.11 | locus YHR079C, strain IRE1 (second series), hits give low values 0.998 | locus YHR079C, strain IRE1, hits give low values 1.04 | locus YHR094C, strain hxt1, hits give low values 0.994 | locus YHR129C, strain ARP1, hits give low values 1 | locus YHR142W, strain chs7, hits give low values 0.976 | locus YHR200W, strain rpn10, hits give low values 0.995 | locus YIL066C, strain RNR3, hits give low values 1.02 | locus YIL073C, strain SPO22, hits give low values 0.975 | locus YIL125W, strain kgd1, hits give low values 0.986 | locus YIR030C, strain dcg1, hits give low values 1.02 | locus YJL092W, strain hpr5, hits give low values 0.959 | locus YJL095W, strain BCK1 (second series), hits give low values 0.95 | locus YJL095W, strain BCK1, hits give low values 1.03 and 1.04 | locus YJL115W, strain asf1, hits give low values 0.981 | locus YJL129C, strain trk1, hits give low values 0.966 | locus YJL134W, strain LCB3, hits give low values 1.01 | locus YJL154C, strain vps35, hits give low values 0.972 | locus YJL164C, strain tpk1, hits give low values 1.01 | locus YJL166W, strain qcr8, hits give low values 0.941 | locus YJL168C, strain set2, hits give low values 1 | locus YJL187C, strain SWE1 (second series), hits give low values 0.988 | locus YJR043C, strain POL32, hits give low values 0.989 | locus YJR066W, strain TOR1, hits give low values 0.993 | locus YJR075W, strain HOC1, hits give low values 0.988 | locus YKL009W, strain mrt4, hits give low values 0.958 | locus YKL068W, hits give low values 0.995 | locus YKL085W, strain MDH1 (second series), hits give low values 0.983 | locus YKL085W, strain MDH1, hits give low values 0.983 | locus YKL160W, strain elf1, hits give low values 0.981 | locus YKL190W, strain CNB1, hits give low values 1.01 | locus YKR001C, strain vps1, hits give low values 1 | locus YKR091W, strain srl3, hits give low values 0.964 | locus YLL001W, strain dnm1, hits give low values 0.931 | locus YLL026W, hits give low values 0.983 | locus YLL041C, strain sdh2, hits give low values 0.991 | locus YLR027C, strain aat2, hits give low values 0.983 | locus YLR039C, strain RIC1, hits give low values 0.944 | locus YLR058C, strain SHM2, hits give low values 1.01 | locus YLR102C, strain apc9, hits give low values 0.995 | locus YLR113W, strain HOG1, hits give low values 1.05 | locus YLR221C, strain rsa3, hits give low values 1.02 | locus YLR258W, strain gsy2, hits give low values 0.991 | locus YLR262C, strain YPT6 (second series), hits give low values 0.951 | locus YLR262C, strain YPT6, hits give low values 0.988 | locus YLR268W, strain sec22, hits give low values 0.985 | locus YLR320W, strain mms22, hits give low values 1.01 | locus YLR330W, strain CHS5, hits give low values 1.01 | locus YLR342W, strain FKS1 (second series), hits give low values 0.999 | locus YLR342W, strain FKS1, hits give low values 0.958 | locus YLR357W, strain rsc2, hits give low values 0.977 | locus YLR370C, strain arc18, hits give low values 0.997 | locus YLR371W, strain rom2, hits give low values 0.996 | locus YLR384C, strain iki3, hits give low values 0.976 | locus YLR418C, strain cdc73, hits give low values 0.977 | locus YML016C, strain PPZ1, hits give low values 1.01 | locus YML032C, strain rad52, hits give low values 0.988 | locus YML120C, strain ndi1, hits give low values 0.98 | locus YML124C, strain tub3, hits give low values 0.989 | locus YMR058W, strain fet3, hits give low values 0.975 | locus YMR078C, strain ctf18, hits give low values 0.999 | locus YMR125W, strain sto1, hits give low values 0.969 | locus YMR129W, hits give low values 0.986 | locus YMR205C, strain PFK2, hits give low values 0.982 | locus YMR223W, strain ubp8, hits give low values 0.997 | locus YMR231W, strain pep5, hits give low values 0.978 | locus YMR307W, strain GAS1, hits give low values 1.06 | locus YNL067W, strain RPL9B, hits give low values 0.992 | locus YNL071W, strain lat1, hits give low values 0.995 | locus YNL153C, strain GIM3, hits give low values 0.987 | locus YNL183C, strain NPR1, hits give low values 0.988 | locus YNL209W, strain ssb2, hits give low values 0.993 | locus YNL233W, strain BNI4, hits give low values 1.01 | locus YNL248C, strain rpa49, hits give low values 0.995 | locus YNL250W, strain rad50, hits give low values 0.994 | locus YNL271C, strain bni1, hits give low values 1 | locus YNL298W, strain CLA4, hits give low values 0.995 | locus YNL307C, strain MCK1, hits give low values 0.992 | locus YNL322C, strain KRE1 (second series), hits give low values 0.961 | locus YNR049C, strain mso1, hits give low values 0.987 | locus YNR052C, strain pop2, hits give low values 0.999 | locus YOL012C, strain htz1 0.884 | locus YOL147C, strain pex11, hits give low values 0.994 | locus YOR001W, strain rrp6, hits give low values 0.979 | locus YOR061W, strain CKA2, hits give low values 1.01 | locus YOR069W, strain VPS5, hits give low values 1 | locus YOR070C, strain gyp1, hits give low values 0.992 | locus YOR080W, strain dia2, hits give low values 0.965 | locus YOR083W, strain WHI5, hits give low values 0.94 | locus YOR106W, strain vam3, hits give low values 0.945 | locus YOR136W, strain idh2, hits give low values 0.983 | locus YOR144C, strain elg1, hits give low values 0.989 | locus YOR184W, strain ser1, hits give low values 0.993 | locus YOR231W, strain MKK1, hits give low values 1.04 | locus YOR265W, strain rbl2, hits give low values 0.987 | locus YOR270C, strain vph1, hits give low values 1 | locus YOR290C, strain snf2, hits give low values 1.01 | locus YOR316C, strain cot1, hits give low values 0.997 | locus YPL051W, strain arl3, hits give low values 0.998 | locus YPL055C, strain LGE1, hits give low values 1.01 | locus YPL078C, strain atp4, hits give low values 0.954 | locus YPL106C, strain sse1, hits give low values 1 | locus YPL240C, strain hsp82, hits give low values 0.985 | locus YPL256C, strain CLN2, hits give low values 1.08 | locus YPR119W, strain clb2, hits give low values 0.998 | locus YPR141C, strain kar3, hits give low values 0.976 | locus YPR163C, strain tif3, hits give low values 0.987 | locus YPR167C, strain met16, hits give low values 0.991 | strain wtn01, hits give low values 0.973
